# GPR151 activ: activators of human GPR151; activation, % at 11.2 µM; 650,000 compounds, 1% hits; Q8TDV0; PathHunter beta-arrestin GPR151 cells, luminescence; in the data active = activation above about 4.9%;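 note: 0% = median of compound wells and 100% = cells with positive control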
# TEAD-YAP inh: TEAD-YAP interaction inhibition. HEK-TIYL cells, TEAD-Gal4/YAP UAS-luciferase luminescence. inhibition, % at 9.12 µM. 640,000 compounds, 1.4% hits; in the data active = inhibition above about 32%;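 note: 0% = median of test compound wells and 100% = reference inhibitor wells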
# FBW7 act: human FBW7 E3 ligase activation, primary screen | 650,000 compounds, 0.13% hits | Q969H0 | AlphaScreen FBW7–phospho-cyclin E peptide binding, activator screen | normalized activity (activation), % at 26.1 µM | AID 1259310; in the data active = normalized activity above about 1.9%;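 note: purified mutant Fbw7 with reduced substrate affinity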
# Target sequence (Q969H0 whole entry, looked up): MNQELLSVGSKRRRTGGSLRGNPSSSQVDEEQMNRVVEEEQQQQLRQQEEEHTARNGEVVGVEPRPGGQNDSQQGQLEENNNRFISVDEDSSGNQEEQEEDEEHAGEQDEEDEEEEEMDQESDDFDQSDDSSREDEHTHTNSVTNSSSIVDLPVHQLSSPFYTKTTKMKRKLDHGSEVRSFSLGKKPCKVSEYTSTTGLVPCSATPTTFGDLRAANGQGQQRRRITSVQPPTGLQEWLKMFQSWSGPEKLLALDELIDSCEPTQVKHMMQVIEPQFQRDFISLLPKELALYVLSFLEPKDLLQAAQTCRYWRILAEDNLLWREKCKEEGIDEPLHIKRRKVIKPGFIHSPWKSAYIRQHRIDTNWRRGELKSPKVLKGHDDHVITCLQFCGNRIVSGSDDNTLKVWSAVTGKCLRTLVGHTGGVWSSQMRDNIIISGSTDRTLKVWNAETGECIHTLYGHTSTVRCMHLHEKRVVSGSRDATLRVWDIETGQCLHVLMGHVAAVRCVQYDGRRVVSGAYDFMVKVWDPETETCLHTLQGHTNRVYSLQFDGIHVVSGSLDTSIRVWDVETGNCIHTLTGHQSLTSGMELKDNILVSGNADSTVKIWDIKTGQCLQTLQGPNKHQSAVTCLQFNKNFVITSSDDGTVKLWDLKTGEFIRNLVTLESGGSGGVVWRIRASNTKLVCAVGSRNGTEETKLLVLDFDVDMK
# MITF inh: human MITF inhibition, primary screen. O75030. AlphaScreen MITF homodimerization, bead proximity signal. inhibition, % at 2.6 µM. 650,000 compounds, 0.91% hits; in the data active = inhibition above about 50%;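 note: 0% = vehicle wells with protein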
# Numbers without * were called inactive; ! = not confirmed by another sample. A selection: hits, their analogues and other compounds. The true share with any hit is near 3.5%.
SMILES,GPR151 activ,TEAD-YAP inh,FBW7 act,MITF inh
CNC1=C(N(Cc2ccc(Cl)c(Cl)c2)C(C)=O)C(=O)c2ccccc2C1=O,-1.6,83.4*,-0.2,10.0
O=C(Nc1ccc2ncsc2c1)c1ccc2c(c1)OCCO2,-8.2,85.6*,0.1,3.4
Cc1cc2nc(-c3ccc(C)c(N)c3)oc2cc1C,-6.4,35.7*,-0.2,2.2
O=C(Nc1ccc2c(c1)OCCO2)c1ccc(C(=O)Nc2ccc3c(c2)OCCO3)nc1,2.9,64.5*,-0.2,11.6
COC(CNC(=O)c1ccc2c(=O)n(CCCN3CCCC3=O)c(=S)[nH]c2c1)OC,1.1,2.8,0.1,14.1
Cc1ccc(C)c(N2C(=O)C3CC=CCC3C2=O)c1 (centres undefined),-1.5,-2.8,0.1,-12.5
CC(=O)Nc1cccc(NC(=O)CSc2nc3ccccc3cc2C)c1,0.8,-6.9,0.2,13.7
CCNC(=S)N1CCN(c2ccccc2OC)CC1,1.4,0.7,-0.1,-9.1
CN(C)c1cccc(Nc2ccnc3c(-c4cccc(O)c4)cnn23)c1,0.5,65.0*,0.1,0.9
C=CCn1c(C)cc(C(=O)COC(=O)c2cccc(O)c2)c1C,-8.9,87.0*,0.0,-2.9
COc1cc(CN2CCN(S(=O)(=O)c3ccc([N+](=O)[O-])cc3)CC2)cc(OC)c1OC,0.2,-5.6,-0.1,33.9
CC(C)(C)CC(C)(C)c1ccc(OCCOCC[N+](C)(C)Cc2ccccc2)cc1,2.0,54.0*,-0.2,5.9
COc1ccc(C(=O)N/C(=C\c2ccco2)C(=O)NCCc2c(C)[nH]c3ccccc23)cc1,-1.2,5.8,0.1,-5.5
COCCNC(=S)N/N=C/c1ccc(O)c(O)c1O,0.2,5.2,-1.2,107.4*
COC(=O)C1=C(C)N(C)C(=O)NC1c1ccc(C(=O)OC)cc1 (centres undefined),1.1,2.4,-0.1,14.5
COc1ccc(-c2csc(Nc3cccc(O)c3)n2)cc1,0.8,41.1*,0.0,11.6
O=c1c(CN2CCSCC2)coc2ccccc12,0.5,3.4,0.7,14.0
O=C(N/N=C/c1ccccc1O)C1COc2ccccc2O1 (centres undefined),0.2,0.9,0.0,8.3
Oc1ccccc1-c1ccc2c(-c3ccc(N4CCNCC4)cc3)[nH]nc2n1,0.5,61.4*,0.0,7.9
Cc1nc(N2CCC(N(C)Cc3ccco3)CC2)nc2ccc(F)cc12,-1.1,3.8,0.0,10.4
Cc1nn(-c2ccccc2)c2ncc(C(=O)N3CCc4ccccc4C3)c(Cl)c12,2.9,3.7,1.0,14.8
CSc1ccc(-c2ccc(-n3ccnc3)cc2)nn1,-7.8,52.0*,-0.1,-37.2
O=[N+]([O-])c1c(N2CCCCC2)ncnc1N1CCCCC1,4.7,-3.6,-0.1,4.8
O=C(NC1CC1)c1ccc(-c2nc(NCc3nc4ccccc4[nH]3)c3ncn(-c4ccsc4)c3n2)cc1,2.8,87.0*,-0.1,7.1
O=C1c2cccc([N+](=O)[O-])c2C(=O)N1C1CCCCCCC1,-0.7,14.7,0.2,17.0
SMILES,GPR151 activ,TEAD-YAP inh,FBW7 act,MITF inh
O=C(NC1CC1)c1ccc2nc(-c3ccco3)c(-c3ccco3)nc2c1,0.3,8.6,-1.2,70.8*
CC(C)N(CCNS(=O)(=O)c1ccc(Cl)cc1F)C(C)C,0.3,-4.7,-0.1,3.0
CCC(=O)Nc1cccc(NC(=O)CSc2nnnn2-c2ccccc2)c1,-0.9,7.8,0.3,4.7
Cc1cc(NC(=O)C(C)NCCc2ccccc2)no1 (centres undefined),1.0,-0.8,-0.2,21.8
CCC(C)NC(=O)CN(c1cccc(C(F)(F)F)c1)S(C)(=O)=O (centres undefined),0.0,2.6,0.2,-2.7
CCOc1cc(C2Nc3ccc(C(=O)c4ccccc4)cc3NC3=C2C(=O)CC(C)(C)C3)ccc1O (centres undefined),-1.0,45.2*,0.4,4.0
COc1ccc(C)cc1NS(=O)(=O)c1c[nH]c(=O)[nH]c1=O,-2.8,-4.8,0.4,17.3
c1ccc(CNc2ccnc(Nc3ccc(N4CCOCC4)cc3)c2)cc1,1.2,33.7*,-0.7,9.0
COc1ccc(Cn2c(-c3nonc3N)nc3ccccc32)cc1,1.3,-5.6,0.1,0.4
O=C1OCC2=C1C(c1ccc(F)cc1)c1cc3c(cc1N2)OCO3 (centres undefined),0.3,49.8*,-0.1,-2.2
COc1cccc(-n2c(SCC(=O)N3CCN(c4ccccc4OC)CC3)nc3n[nH]c(C)c3c2=N)c1,0.9,42.7*,0.1,14.4
CCC(=O)N1c2ccccc2C(=C2SC(C(=O)OC)=C(C(=O)OC)S2)C(=S)C1(C)C,-1.2,3.3,-0.2,24.3
COc1cccc2sc(=NC(=O)c3ccc([N+](=O)[O-])o3)n(C)c12,4.8,-1.9,0.0,-0.2
O=S(=O)(Nc1ccc(OCc2ccccc2)cc1)c1ccc(Br)cc1,0.7,-3.0,0.1,-0.4
Fc1ccccc1-c1cnn2c(NCCc3ccccn3)ccnc12,-2.6,72.5*,-0.4,-13.7
Nc1cc(=O)[nH]c(S/C=C/c2ccccc2)n1,-6.2,33.9*,-0.1,4.7
COc1ccc(CCN=c2c([N+](=O)[O-])nn(-c3ccc4c(c3)OCCO4)n2O)cc1OC,0.2,17.4,-0.2,8.9
Cc1ccc2c(c1)C(=O)C(=O)N2CCCl,0.5,59.9*,0.0,-0.4
O=C(O)c1ccc2c(c1)C1C=CCC1C(c1cccc([N+](=O)[O-])c1)N2 (centres undefined),1.1,14.4,-0.5,82.5*
Cc1ccc(-n2ncc3c(N4CCOCC4)ncnc32)c(C)c1,0.7,58.2*,-0.2,0.3
O=[N+]([O-])c1cccc(C(Nc2nccs2)c2ccc3cccnc3c2O)c1 (centres undefined),-0.7,37.9*,-0.4,36.8
CCOc1ccc(NC(=O)Cn2cnc3c(cnn3-c3ccc(C)c(C)c3)c2=O)cc1,-0.1,19.2,0.1,21.9
O=C(NCC1CCCN(Cc2cccn2-c2ccccn2)C1)c1n[nH]c2ccccc12 (centres undefined),1.0,69.9*,0.1,17.3
O=C(Nc1cccc(O)c1)c1ccc(Br)cc1,-0.4,36.4*,0.7,0.2
COc1ccc(-c2nc3ccccc3c(=O)n2-c2nc3ccccc3n2C)cc1,-0.4,87.8*,0.4,-9.3
SMILES,GPR151 activ,TEAD-YAP inh,FBW7 act,MITF inh
N#Cc1c(-n2ncnc2-c2cccs2)sc2c1CCCCC2,0.6,63.9*,-0.1,22.4
CCOc1ccccc1N=CC1=C(O)CC(c2ccccc2)CC1=O (centres undefined),0.7,5.4,2.0*!,2.8
O=c1oc2c(ccc3c(O)cccc32)c2c1CCCC2,-2.0,45.3*,0.9,13.5
COC(=O)C1=C(C)Nc2nnnn2C1c1ccc(OC)cc1 (centres undefined),-0.9,4.2,0.8,8.3
O=C(Nc1ccc2nc(-c3ccco3)c(-c3ccco3)nc2c1)N1CCCC1,-0.3,2.5,-0.3,94.2*
C/C(=N/NC(=O)c1cc(O)cc(O)c1)c1ccc(C)cc1,-0.6,2.8,0.0,-8.7
COCCCNC(=O)/C(C#N)=C/c1cn(Cc2ccc(F)cc2)c2ccccc12,1.6,44.5*,1.8,11.5

# Screening data as filed in PubChem BioAssay.
